Reference: PubChem BioAssay
Active and inactive are the calls of the source. Unless noted, no stated cut-off is given here; in the data, active means inhibition above about 80%; inactive means the rest.

What was measured:
[1] = growth inhibition, single agents and combos, CRL2098, cell-based, BGB or cisplatin IC20 combos, synergistic combos for chromothripsis tumors (AID 1671454); conditions: CRL2098 osteosarcoma cells, drug combinations, stronger effect = higher value;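 further: cells exposed for 96 h before readout; 0% = vehicle DMSO and 100% = killing by high DMSO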
[2] = growth inhibition, single agents and combos, HD-MB03, cell-based, BGB or cisplatin IC20 combos, synergistic combos for chromothripsis tumors (AID 1671455; in the data active means inhibition above about 83%;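 further: 0% = vehicle DMSO and 100% = high DMSO as cytotoxic control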); conditions: HD-MB03 medulloblastoma cells, stronger effect = higher value
[3] = growth inhibition, single agents and combos, UWB1.289, cell-based, BGB or cisplatin combos, synergistic combos for chromothripsis tumors (AID 1671456); conditions: UWB1.289 ovarian carcinoma cells, stronger effect = higher value;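 further: cells exposed to compound for four days; 0% = vehicle DMSO and 100% = killing by high DMSO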
[4] = growth inhibition, single agents and combos, LFS_MB_2R, cell-based, cisplatin combos, synergistic combos for chromothripsis tumors (AID 1671457); conditions: LFS_MB_2R medulloblastoma cells, stronger effect = higher value;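 further: cells exposed to compound for four days before readout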
[5] = growth inhibition, MDA-MB-436, cell-based, BGB or cisplatin combos, synergistic combos for chromothripsis tumors (AID 1671458; call rule not given here;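 further: cells exposed for 96 hours; 0% = vehicle DMSO and 100% = killing by high DMSO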); conditions: MDA-MB-436 breast carcinoma growth inhibition, drug combinations, stronger effect = higher value
[6] = UWB1.289_BRCA1 ovarian cancer growth, cell-based, BGB or cisplatin combinations (AID 1671459); conditions: UWB1.289 BRCA1 ovarian carcinoma, drug combinations, stronger effect = higher value
[7] = drug combination toxicity in non-malignant astrocytes – cell-based, BGB or cisplatin IC20 combos, cytotoxicity control for chromothriptic childhood tumor combination screen (AID 1671460); conditions: Human astrocytes, viability inhibition, drug combinations, at 0.5 µM, stronger effect = higher value;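 further: cells exposed to compounds for 96 hours before viability readout; 0% = vehicle and 100% = killing control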
[8] = BT084 cell growth, single and combined drugs, ICGC_MB145, cisplatin and BGB IC40 combos (AID 1671461); conditions: BT084 medulloblastoma cells, drug combinations, stronger effect = higher value;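 further: cells exposed to drugs for 96 hours; 0% = vehicle DMSO and 100% = high DMSO full killing control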
[9] = RCMB18 cell growth, single agent and combined, cisplatin and BGB IC40 combos (AID 1671462); conditions: RCMB18 medulloblastoma cells, stronger effect = higher value;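 further: cells exposed to compound for four days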
[10] = CRL1545 cell growth, single agent and combined, cisplatin and BGB IC20 combos (AID 1671464); conditions: CRL1545 osteosarcoma cells, stronger effect = higher value;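 further: cells exposed to compound for 96 hours before readout; 0% = vehicle DMSO and 100% = high DMSO killing control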
[11] = growth inhibition, single agent or in combination, cell-based, chromothripsis tumors, cisplatin or BGB combos (AID 1671449); conditions: LFS_MB_P medulloblastoma cells;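 further: cells exposed for 96 hours; 0% = vehicle DMSO and 100% = killing by high DMSO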
[12] = growth inhibition, single agent and combos, cell-based, chromothripsis tumors, cisplatin or BGB combos (AID 1671450); conditions: HDN33 neuroblastoma cells, stronger effect = higher value;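 further: cells exposed to compound for four days; 0% = vehicle DMSO and 100% = cell killing by high DMSO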
[13] = growth inhibition, single agents and combos, ICB984, cell-based, cisplatin or BGB combos, synergistic combos for chromothripsis tumors (AID 1671451; call rule not given here;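 further: cells exposed for 96 hours before readout; 0% = vehicle DMSO and 100% = killing by high DMSO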); conditions: ICB984 medulloblastoma cells, drug combinations, stronger effect = higher value
[14] = growth inhibition, single agents and combos, LFS_MB_1R, cell-based, cisplatin or BGB combos, synergistic combos for chromothripsis tumors (AID 1671452); conditions: LFS_MB_1R medulloblastoma cells, stronger effect = higher value;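 further: cells exposed for 96 hours before readout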
[15] = growth inhibition, single agents and combos, HTB85, cell-based, BGB or cisplatin IC20 combos, synergistic combos for chromothripsis tumors (AID 1671453); conditions: HTB85 osteosarcoma cells, drug combinations, stronger effect = higher value;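 further: cells exposed for 96 hours before readout; 0% = vehicle DMSO and 100% = high DMSO killing control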
[16] = measured here: combination with BGB at IC20, at 0.5 µM
[17] = measured here: combination with cisplatin at IC20, at 0.5 µM
[18] = measured here: combo with BGB at IC20, at 0.5 µM
[19] = measured here: combo with cisplatin at IC20, at 0.5 µM
[20] = measured here: inhibition with BGB combination, at 0.05 µM
[21] = measured here: inhibition with cisplatin combination, at 0.05 µM
[22] = measured here: combination with cisplatin, at 0.5 µM
[23] = measured here: combination with cisplatin, at 5 µM
[24] = measured here: BGB combination, at 0.5 µM
[25] = measured here: BGB combination, at 5 µM
[26] = measured here: cisplatin combination, at 0.5 µM
[27] = measured here: cisplatin combination, at 5 µM
[28] = BGB combination, concentration series, at 5 µM
[29] = cisplatin combination, concentration series, at 5 µM
[30] = measured here: combo with BGB IC20
[31] = measured here: combo with cisplatin IC20
[32] = cisplatin combination, at 0.5 µM
[33] = measured here: BGB IC40 combination 0.05 uM, at 0.05 µM
[34] = measured here: BGB IC40 combination, at 0.05 µM
[35] = measured here: with BGB IC20 combination, at 0.5 µM
[36] = measured here: with cisplatin IC20 combination, at 0.5 µM
[37] = measured here: combination with BGB IC40, at 0.05 µM

## CCC(C)C(=O)OC1CC(C)C=C2C=CC(C)C(CCC3CC(O)CC(=O)O3)C21 (stereo unspecified)
[1]; at 0.5 µM
  inhibition: -29.5% (inactive)
[1]; [16]
  inhibition: -33%
[1]; [17]
  inhibition: -19.4%
[2]; at 0.5 µM
  inhibition: 30.1% (inactive)
[2]; [18]
  inhibition: 26.5%
[2]; [19]
  inhibition: 26.8%
[3]; at 0.5 µM
  inhibition: 5.25% (inactive)
[3]; [20]
  inhibition: -16.1%
[3]; [21]
  inhibition: 5.33%
[4]; at 0.5 µM
  inhibition: -20.3% (inactive)
[4]; [22]
  inhibition: -23.3%
[4]; [23]
  inhibition: -7.2%
[5]; at 0.5 µM
  inhibition: -16.4% (inactive)
[5]; [24]
  inhibition: -18.4%
[5]; [25]
  inhibition: -6.45%
[5]; [26]
  inhibition: -23%
[5]; [27]
  inhibition: 8.95%
[6]; [28]
  inhibition: 23.4%
[6]; at 0.5 µM
  inhibition: 3.85% (inactive)
[6]; [29]
  inhibition: 29.3%
[7]
  inhibition: -9.68% (inactive)
[7]; [30]
  inhibition: -8.02%
[7]; [31]
  inhibition: -11.2%
[8]; at 0.5 µM
  inhibition: 6.42% (inactive)
[8]; [32]
  inhibition: 24.4%
[8]; cisplatin combination, at 5 µM
  inhibition: 33.2%
[8]; [33]
  inhibition: 4.47%
[8]; single agent, at 5 µM
  inhibition: 25.9%
[9]; at 0.5 µM
  inhibition: 1.38% (inactive)
[9]; cisplatin combo, at 5 µM
  inhibition: 4.72%
[9]; [34]
  inhibition: -3.68%
[9]; [22]
  inhibition: 2.71%
[9]; single agent, at 5 µM
  inhibition: 8.59%
[10]; at 0.5 µM
  inhibition: 4.53% (inactive)
[10]; [35]
  inhibition: 12.6%
[10]; [36]
  inhibition: 0.492%
[10]; single agent, at 0.05 µM
  inhibition: -12.7%
[10]; single agent, at 5 µM
  inhibition: 11.3%

## CCC1(O)C(=O)OCc2c1cc1n(c2=O)Cc2cc3cc(O)ccc3nc2-1 (stereo unspecified)
[11]; at 0.5 µM, stronger effect = higher value
  inhibition: -23.8% (inactive)
[11]; measured here: combination with BGB IC20, at 0.005 µM
  inhibition: -39%
[11]; measured here: combination with BGB IC40, at 0.005 µM
  inhibition: -64.3%
[11]; [37]
  inhibition: -39.2%
[11]; measured here: combination with cisplatin, at 0.5 µM, stronger effect = higher value
  inhibition: -28.8%
[11]; measured here: combination with cisplatin, at 5 µM, stronger effect = higher value
  inhibition: 80.4%
[12]; BGB combo, at 5 µM
  inhibition: 96.2%
[12]; at 0.5 µM
  inhibition: 75% (inactive)
[12]; cisplatin combo, at 5 µM
  inhibition: 94.5%
[12]; [35]
  inhibition: 83.6%
[12]; [36]
  inhibition: 67.2%
[12]; single agent, at 5 µM
  inhibition: 96%
[13]; BGB IC20 combo, at 0.005 µM
  inhibition: -7.43%
[13]; BGB IC40 combo, at 0.005 µM
  inhibition: -6.67%
[13]; BGB IC40 combo, at 0.05 µM
  inhibition: 96.1%
[13]; at 0.5 µM
  inhibition: -15.7% (inactive)
[13]; cisplatin combo, at 0.05 µM
  inhibition: 96.4%
[13]; cisplatin combo, at 0.5 µM
  inhibition: -28.1%
[13]; cisplatin combo, at 5 µM
  inhibition: -59%
[13]; measured here: 5 uM single agent, at 5 µM
  inhibition: -24.3%
[14]; at 0.5 µM
  inhibition: 46% (inactive)
[14]; [37]
  inhibition: -11.8%
[14]; [22]
  inhibition: 91.8%
[14]; [23]
  inhibition: 84.6%
[15]; at 0.5 µM
  inhibition: 98% (active)
[15]; measured here: with BGB IC20, at 0.5 µM
  inhibition: 97.4%
[15]; measured here: with BGB IC20, at 5 µM
  inhibition: 98%
[15]; measured here: with cisplatin IC20, at 0.5 µM
  inhibition: 97.8%
[15]; measured here: with cisplatin IC20, at 5 µM
  inhibition: 99.5%
[15]; single agent, at 5 µM
  inhibition: 99.6%
[1]; at 0.5 µM
  inhibition: 43.5% (inactive)
[1]; [16]
  inhibition: 62.2%
[1]; [17]
  inhibition: 19%
[2]; at 0.5 µM
  inhibition: 98.3% (active)
[2]; [18]
  inhibition: 98%
[2]; [19]
  inhibition: 98.2%
[3]; at 0.5 µM
  inhibition: 83.6% (active)
[3]; [20]
  inhibition: 5.35%
[3]; [21]
  inhibition: 7.19%
[4]; at 0.5 µM
  inhibition: -2.53% (inactive)
[4]; [22]
  inhibition: 28.3%
[4]; [23]
  inhibition: 65.3%
[5]; at 0.5 µM
  inhibition: 65.8% (inactive)
[5]; [24]
  inhibition: 59%
[5]; [25]
  inhibition: 70.2%
[5]; [26]
  inhibition: 63.8%
[5]; [27]
  inhibition: 80.3%
[6]; [28]
  inhibition: 95.1%
[6]; at 0.5 µM
  inhibition: 89% (active)
[6]; [29]
  inhibition: 102%
[7]
  inhibition: 73.4% (inactive)
[7]; [30]
  inhibition: 82.6%
[7]; [31]
  inhibition: 57.6%
[8]; at 0.5 µM
  inhibition: 1.31% (inactive)
[8]; [32]
  inhibition: 54.4%
[8]; cisplatin combination, at 5 µM
  inhibition: -68.1%
[8]; [33]
  inhibition: -44.1%
[8]; single agent, at 5 µM
  inhibition: -0.722%
[9]; at 0.5 µM
  inhibition: 24% (inactive)
[9]; cisplatin combo, at 5 µM
  inhibition: 79.3%
[9]; [34]
  inhibition: -9.73%
[9]; [22]
  inhibition: 24.7%
[9]; single agent, at 5 µM
  inhibition: 49.8%
[10]; at 0.5 µM
  inhibition: 74.6% (inactive)
[10]; [35]
  inhibition: 87.6%
[10]; [36]
  inhibition: 67.5%
[10]; single agent, at 0.05 µM
  inhibition: 14.1%
[10]; single agent, at 5 µM
  inhibition: 99.4%
